Measurements from PubChem BioAssay.
The source made the active and inactive calls.

Legend:
[1] = target: Albumin (Bos taurus) (UniProt P02769); assay: compounds binding labelled BSA control protein – biochemical, small-molecule microarray, Alexa647 label, 635/667 nm fluorescence, artefact control for SMM control protein annotation, profiling panel (AID 1118); details: BSA-A647 binding, fluorescence 635 nm, higher = more signal;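 note: score merges 667 nm emission intensity and signal-to-noise per printed compound spot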
Sequence of Albumin (Bos taurus) (P02769 whole entry, looked up): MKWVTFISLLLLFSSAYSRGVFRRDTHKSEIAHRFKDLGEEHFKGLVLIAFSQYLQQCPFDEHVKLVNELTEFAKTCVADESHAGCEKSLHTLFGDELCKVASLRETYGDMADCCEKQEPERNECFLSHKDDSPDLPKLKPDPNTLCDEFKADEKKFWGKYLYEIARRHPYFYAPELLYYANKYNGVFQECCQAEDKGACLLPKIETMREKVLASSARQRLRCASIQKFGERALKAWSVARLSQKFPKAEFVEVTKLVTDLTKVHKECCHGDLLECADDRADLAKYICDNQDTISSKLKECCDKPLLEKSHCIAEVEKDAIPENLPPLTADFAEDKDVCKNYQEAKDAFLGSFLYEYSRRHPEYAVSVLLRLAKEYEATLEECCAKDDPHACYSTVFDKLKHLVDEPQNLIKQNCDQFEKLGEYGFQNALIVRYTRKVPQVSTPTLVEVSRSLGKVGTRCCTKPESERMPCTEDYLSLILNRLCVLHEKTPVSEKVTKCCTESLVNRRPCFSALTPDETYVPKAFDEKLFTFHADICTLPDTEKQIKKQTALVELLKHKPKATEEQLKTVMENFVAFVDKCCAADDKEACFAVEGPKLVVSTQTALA

[2] = probe aXIP binding to arrayed compounds – biochemical, NeuroSMM set, 635/667 nm fluorescence, primary screen (AID 1119); details: small-molecule microarray, higher = more signal, called active from +8 up or from −8 down;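 note: probe is the protein aXip251-270 applied at 1 µg/mL to compound-printed slides; binding of probe to printed compounds measured as 667 nm fluorescence plus signal to noise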
[3] = probe aNOTCH3 binding on compound microarray – biochemical, small-molecule microarray, 635/667 nm fluorescence, primary screen (AID 1120); details: higher = more signal;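 note: probe is a biotin-tagged antibody raised against NOTCH3 rather than NOTCH3 protein; score merges spot fluorescence near 667 nm with spot signal to noise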
[4] = probe aNOTCH2 binding on compound microarray – biochemical, small-molecule microarray, 635/667 nm fluorescence, primary screen (AID 1121); details: higher = more signal;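 note: score merges feature fluorescence read at 667 nm with its signal to noise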
[5] = target: Carbonic anhydrase 2 (Homo sapiens) (UniProt P00918); assay: compounds binding carbonic anhydrase 2 – biochemical, small-molecule microarray, Alexa647-labelled CAII, profiling panel (AID 1122); details: CAII-A647 binding fluorescence, higher = more signal
[6] = COS7 lysate on small-molecule microarray, probe aHis, 635 nm (AID 1123); details: COS7 cell lysate, fluorescence, higher = more signal;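 note: z-score combines 667nm fluorescence intensity with signal-to-noise per printed compound spot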
[7] = probe aLAP1 signal on lysate-treated microarray – cell lysate, small-molecule microarray, COS7 lysate, primary screen (AID 1124); details: probe aLAP1, fluorescence, higher = more signal;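 note: lysate comes from COS7 cells expressing LAP1 and is applied at 0.3 µg/mL; score merges spot fluorescence near 667 nm with signal-to-noise over triplicate slides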
[8] = test system: Sam68 (KHDRBS1); assay: compounds binding KHDRBS1 protein – biochemical, small-molecule microarray, 635 nm fluorescence, primary screen (AID 1125); details: higher = more signal;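 note: score merges 667 nm channel intensity with signal to noise over triplicate slides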
[9] = test system: Chordin-like protein 2 (CHRDL2); assay: compounds binding chordin-like 2 – biochemical, small-molecule microarray, 635 nm fluorescence, primary screen (AID 1126); details: fluorescence 635 nm, higher = more signal;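 note: printed compound slides probed with Chrdl2 protein at 4 µg/mL for 1 h at 4 C; score merges 667 nm emission intensity with signal to noise over three replicate slides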
[10] = target: Concanavalin-A (Canavalia ensiformis) (UniProt P02866); assay: compounds binding concanavalin A lectin – biochemical, small-molecule microarray, Alexa647 label, 635 nm, artefact control for SMM control protein annotation, primary screen (AID 1127); details: ConA-A647 binding fluorescence, higher = more signal;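 note: z combines 667 nm emission intensity with signal-to-noise across three replicate slides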
Sequence of Concanavalin-A (Canavalia ensiformis) (P02866 whole entry, looked up): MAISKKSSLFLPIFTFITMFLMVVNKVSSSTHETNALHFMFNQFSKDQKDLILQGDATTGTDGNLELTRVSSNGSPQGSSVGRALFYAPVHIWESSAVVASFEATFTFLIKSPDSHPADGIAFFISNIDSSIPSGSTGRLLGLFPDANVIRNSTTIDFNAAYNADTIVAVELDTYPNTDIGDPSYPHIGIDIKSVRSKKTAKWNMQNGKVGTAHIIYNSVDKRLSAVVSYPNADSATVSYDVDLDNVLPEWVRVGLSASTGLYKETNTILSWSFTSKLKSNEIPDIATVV

Row | Compound | composite z-score [1] | composite Z-score [2] | composite z-score [3] | composite z-score [4] | composite z-score [5] | composite z-score [6] | composite z-score [7] | composite z-score [8] | composite z-score [9] | composite z-score [10]
1 | COc1ccc([Si](C)(C)[C@@H]2[C@@H](CC(=O)N3Cc4ccccc4C[C@H]3CO)O[C@]3(C(=O)N(Cc4cccc(N5CCC5=O)c4)c4ccccc43)[C@H]2C)cc1 | -0.147 | 0.3 (inactive) | 0.16 | -0.117 | 0.283 | 1.15 | 0.0905 | 1.22 | 0.711 | 0.961
2 | O=C1C2C=CC(C(O)c3c(F)cccc3Cl)N(Nc3ccccc3F)C2C(=O)N1c1ccccc1 (stereo not given) | 0.913 | -0.145 (inactive) | 0.185 | -0.0216 | 0.691 | 1.67 | 0.497 | 1.21 | -0.534 | 0.972
3 | COc1cc2c(cc1O)C(c1cccs1)N(Cc1cccc(OC(F)(F)F)c1)CC2 (stereo not given) | 0.899 | 0.934 (inactive) | -0.128 | -0.148 | 0.78 | 2.6 | 0.336 | 1.15 | 0.375 | 0.127
4 | CC1CC/C=C\[C@H]2OC34C=CCN(c5ccc6ccccc6c5)C(=O)[C@H]3N(CCO)C(=O)[C@@H]4C2C(=O)O1 (stereo not given in full) | 0.653 | 0.0214 (inactive) | -0.19 | -0.0903 | 0.829 | 0.275 | 0.758 | 0.0573 | -0.628 | -1.12
5 | O=C1OCC=C[C@H]2OC34C=CCN(Cn5nnc6ccccc65)C(=O)[C@H]3N(CCCCCO)C(=O)[C@@H]4[C@@H]12 (stereo not given in full) | -0.552 | 0.177 (inactive) | -0.211 | -0.108 | 0.9 | 1.34 | 0.435 | -0.171 | -1.87 | -0.727
6 | COCCOC(=O)N1C(=O)[C@@]2(c3cc(C#CC4(O)CCCCCC4)ccc31)[C@H](c1ccccc1OCCO)N1[C@H](c3ccccc3)[C@H](c3ccccc3)OC(=O)[C@H]1[C@@H]2C(=O)N1CCc2cc(OC)c(OC)cc2C1 | 0.223 | 0.758 (inactive) | 0.0039 | -0.0817 | 0.527 | 1.89 | 0.612 | 1.29 | -0.225 | 1.13
7 | CCCNC(=O)[C@@]1(Sc2ccc(C)cc2)CC(=O)N(Cc2ccccc2C(F)(F)F)[C@@H]1c1ccc(CO)cc1I | 0.31 | 0.222 (inactive) | 0.0696 | -0.123 | 0.624 | 1.82 | 0.116 | 1.29 | 0.315 | 0.435
8 | [N-]=[N+]=NCc1ccccc1[C@@H]1OC(c2ccc(OCCCO)cc2)=N[C@]1(CCS(=O)(=O)c1ccccc1)C(=O)N1CCOCC1 | 0.923 | -0.244 (inactive) | 0.391 | 0.104 | 0.513 | 2.62 | 0.254 | 1.3 | -0.213 | 1.19
9 | CN(C)CCCCCCNC(=O)[C@@H]1C[C@@H]2C(=O)N[C@@H](CCCC[N+](C)(C)C)C(=O)N2[C@@H]1c1ccc(O)cc1 | -0.793 | 1.56 (inactive) | 0.164 | -0.231 | 0.797 | 0.125 | 0.246 | 0.794 | 0.918 | 0.898
10 | Cc1ccc([C@H]2C(C(=O)O)=CCN2S(=O)(=O)c2ccc(C)cc2)cc1 | 0.899 | -0.168 (inactive) | -0.0299 | -0.109 | 0.825 | 1.21 | 0.584 | 0.539 | -0.518 | 1.02
11 | [N-]=[N+]=Nc1ccccc1C[C@]1(C(=O)N2CCCCC2)COC(c2ccc(OCCCO)cc2)=N1 | 0.715 | -0.218 (inactive) | 0.176 | -0.124 | 0.613 | 2.74 | 0.236 | 1.28 | -0.217 | 0.345
12 | COC(=O)c1c(CC[C@@H](CO)NC(=O)N[C@H](Cc2ccccc2)Cn2cc(-c3ccccn3)nn2)oc(C(C)=O)c1C(=O)OC | 0.687 | 0.794 (inactive) | -0.154 | -0.118 | 0.71 | 0.798 | 1.26 | 0.954 | -0.418 | 1.09
13 | CO[C@H]1O[C@H](CO)[C@@H](OC(=O)Nc2ccc(Br)cc2)[C@@H]2OC(=O)[C@H](Cc3cccc(Br)c3)C/C=C/C[C@@H](Cc3cccc(Br)c3)C(=O)O[C@@H]12 | 0.0911 | 0.106 (inactive) | -0.0622 | -0.129 | 0.275 | 0.112 | -0.0838 | -0.975 | 0.0113 | 0.365
14 | COC(=O)[C@@]1(Cc2ccc(OC)cc2)[C@H]2c3cc(C(=O)N4CCCC4)n(Cc4nc5ccccc5[nH]4)c3C[C@H]2CN1C(=O)c1ccccc1 | 1.08 | 0.234 (inactive) | 0.537 | 0.013 | 0.78 | 3.39 | 1.13 | 1.32 | -0.45 | 0.174
15 | CCOC(=O)C1=CC[C@@H](c2ccccc2)N(S(=O)(=O)c2ccc(C)cc2)[C@H]1c1ccc(CC)cc1 | 0.847 | -0.579 (inactive) | 0.0749 | -0.0371 | 0.571 | 1.52 | 0.662 | 1.1 | -0.0671 | 1.11
16 | O=C(O)[C@H](Cc1ccccc1)n1cc(-c2ccccc2)nn1 | 0.0644 | 0.52 (inactive) | -0.0313 | -0.164 | 0.155 | -0.065 | 0.277 | 0.187 | 0.238 | 0.362
